Experimental data: PubChem BioAssay (NCI)
The panel holds about 83,000 compounds, 20% with a hit somewhere; the sample as a whole holds those more often.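 Method: cells in 96-well plates; compound added at one concentration; 48 h incubation; percent growth measured; values under 10 scored active.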 Unmarked numbers belong to inactive results. Active and inactive are the calls of the source.

Experiments:
Assay in all cases: NCI-60 one-dose screen, 48 h (100 = growth as untreated, 0 = no growth, -100 = all killed)
Details in all cases: 10 µM
EKVX NSCLC = tested on: EKVX NSCLC
SN12C renal = tested on: SN12C renal
UO-31 renal = tested on: UO-31 renal
TK-10 renal = tested on: TK-10 renal
ACHN renal = tested on: ACHN renal
CAKI-1 renal = tested on: CAKI-1 renal
A498 renal = tested on: A498 renal
CCRF-CEM leukemia = tested on: CCRF-CEM leukemia
MOLT-4 leukemia = tested on: MOLT-4 leukemia
SR leukemia = tested on: SR leukemia

Compound | growth (EKVX NSCLC) | growth (SN12C renal) | growth (UO-31 renal) | growth (TK-10 renal) | growth (ACHN renal) | growth (CAKI-1 renal) | growth (A498 renal) | growth (CCRF-CEM leukemia) | growth (MOLT-4 leukemia) | growth (SR leukemia)
CCCCN(CCCC)CCCCCCCCC(O)c1cc2ccccc2c2ccccc12 (stereo not given) | 60.4% | 64.9% | 52.3% | 79% | 59.9% | 71.9% | 46% | 37.4% | 39% | 37.6%
CC(=O)c1cc(Cl)ccc1O | 108% | 110% | 78.3% | 98.9% | 99.8% | 107% | 100% | 100% | 101% | 104%
CCN(CC)CCC(CNc1c(C)cnc2cc(Cl)ccc12)c1ccc(Cl)c(Cl)c1 (stereo not given) | 73.5% | 59.1% | 44.5% | 94.4% | 54.8% | 62.1% | 24.6% | 30.3% | 25.2% | -19.1% (active)
CC1CN(Cc2ccccc2)C(=O)NC1=O (stereo not given) | 121% | 91.1% | 85.7% | 104% | 109% | 116% | 121% | 103% | 94.2% | 101%
NC(=O)SCC(=O)Nc1ccc(S(N)(=O)=O)cc1 | 112% | 95.6% | 86.4% | 106% | 112% | 104% | 100% | 106% | 113% | 110%
COc1cc(CNc2ccccc2C(=O)N2CCN(C(=O)c3cc(-c4cc(OC)c(OC)c(OC)c4)n4nc(-c5ccccc5)cc4n3)CC2)cc(OC)c1OC | 63.6% | 79.4% | 19.1% | 52.1% | 51.8% | 18.9% | -5.33% (active) | 58.8% | 68% | 8.84% (active)
COc1ccc(/C=C/C(=O)Nc2ccc(-c3nc4ccc(OC)cc4s3)cc2)cc1 | 100% | 103% | 85.2% | 109% | 114% | 104% | 97.8% | 98.3% | 81.6% | 86.7%
O=C(Nc1ccncc1)C(=O)c1cn(S(=O)(=O)c2cc(Cl)cc(Cl)c2)c2ccccc12 | 52.3% | 73.5% | 75.2% | 73.1% | 68.4% | 54.5% | 63.1% | 67.9% | 73% | 38%
O=C(CC(C(=O)c1ccccc1)N1CCOCC1)c1ccccc1 (stereo not given) | 99.2% | 87.3% | 89.9% | 90.8% | 97.3% | 100% | 89.9% | 9.08% (active) | 45.7% | 28.5%
CC(C)C[C@H](NC(=O)[C@H](Cc1cccc2ccccc12)NS(=O)(=O)c1cccc2cccnc12)B(O)O | 6.76% (active) | 8.75% (active) | -80.2% (active) | -60.2% (active) | -3.75% (active) | -20.7% (active) | -36.4% (active) | -18.8% (active) | 1.17% (active) | 2.44% (active)
COc1ccc2c(c1)N(CCO)C1=C(C(=O)OC1)C2c1ccc(OC)c(OC)c1 (stereo not given) | 67% | 60.8% | 60.9% | 59.3% | 43.7% | 52.3% | 14.9% | 34.2% | 43.4% | 21%
COc1ccc(/C=C/C(=O)Nc2ccc(-c3nc4ccc(F)cc4s3)cc2)cc1 | 85.3% | 93.8% | 84.2% | 104% | 107% | 95.5% | 105% | 81.3% | 71.8% | 80.8%
COc1ccc2c(c1)sc1nc(-c3ccccc3)c(-c3ccc(O)c(OC)c3)n12 | 88.4% | 96.3% | 99.8% | 120% | 101% | 77.5% | 76.6% | 78.1% | 71.2% | 17.2%
COc1ccc2c(c1)/C(=C\c1c[nH]c3ccc(OC)cc13)C(=O)N2 | 47.8% | 52.8% | 46.8% | 81.7% | 39.6% | 21.3% | 34.6% | 28.6% | 11.7% | 14.7%
CCN(CC)CCCOCCCNc1cc(OC)cc2cccnc12 | 96.4% | 87.7% | 95.7% | 137% | 97.5% | 103% | 72% | 90.9% | 105% | 100%
CCCCCCCCCCCCCCCCN(C(C)c1ccccc1)S(=O)(=O)c1ccc(OC)c(N)c1 (stereo not given) | 114% | 118% | 89.2% | 122% | 106% | 96.5% | 123% | 97.5% | 98.8% | 94.2%
Cc1ccc(CC#N)cc1C | 87.8% | 105% | 94.4% | 107% | 94.6% | 45.3% | 136% | 128% | 93.9% | 89.3%
c1ccc(C(NC2CC3CCC2C3)c2ccccc2)cc1 (stereo not given) | 96.8% | 94% | 65% | 95.9% | 98.9% | 87.7% | 116% | 87.6% | 94% | 90.2%
COc1ccc2c(c1)-c1c(c3cc(OC)ccc3n(CCN(C)C)c1=O)C2=O | 34.5% | 24.6% | -24.7% (active) | -2.26% (active) | 8.27% (active) | 1.94% (active) | 48.6% | 3.78% (active) | 1.5% (active) | -12.4% (active)
Nc1ncn(C2OC(CO)C(O)C2O)c(=O)n1 (stereo not given) | 44.9% | 17.4% | 0.167% (active) | 4.79% (active) | -21.7% (active) | -2.03% (active) | 19% | -7.84% (active) | 0.695% (active) | -1.52% (active)
CCOC(=O)CNC(=O)CCCCSc1ncnc2nc[nH]c12 | 108% | 99% | 96.5% | 158% | 104% | 96.1% | 124% | 113% | 101% | 90.6%
C=C(NC(=O)C(=C)NC(=O)c1csc(C2=NC3c4csc(n4)C4NC(=O)c5csc(n5)C(C(C)(O)C(C)O)NC(=O)C5CSC(=N5)/C(=C/C)NC(=O)C(C(C)O)NC(=O)c5csc(n5)C3(CC2)NC(=O)C(C)NC(=O)C(=C)NC(=O)C(=C)NC(=O)C(C(C)C)NC2C=Cc3c(C(C)O)cc(nc3C2O)C(=O)OC4C)n1)C(N)=O (stereo not given) | 42.2% | 30.4% | -42.2% (active) | -9.31% (active) | -26.8% (active) | 15.8% | -30.3% (active) | -31.7% (active) | -15% (active) | 5.93% (active)
O=[N+]([O-])c1ccc(Oc2cccnc2)c([N+](=O)[O-])c1 | 93.9% | 97% | 58.3% | 67.5% | 72.4% | -9.25% (active) | 89.3% | 20.1% | 76.4% | 21.1%
CCN(CC)CCOc1nc2ccc(OC)cc2c2c1-c1ccc(OC)cc1C2=O | 25.2% | 29.3% | -44.4% (active) | 8.74% (active) | -93% (active) | -4.67% (active) | 25.4% | 5.22% (active) | 3.68% (active) | -14.8% (active)
CCN(CC)CCCC(C)Nc1nc(-c2ccc(OC)cc2)nc2cc(Cl)ccc12 (stereo not given) | 70.2% | 58% | 45% | 88.8% | 37% | 78.8% | 37.4% | 57.9% | 37.7% | 51.8%
CN(C)CCOc1nc2ccccc2c2c1-c1ccc(Cl)cc1C2=O | -1.93% (active) | 11.3% | -33.1% (active) | -16.4% (active) | 10.1% | -13.7% (active) | 25.2% | 2.75% (active) | 1.17% (active) | -6.41% (active)
CN(C)CCN1C(=O)c2cccc3cc(N)cc(c23)C1=O | 45.2% | 30.9% | -26.8% (active) | 32.9% | -30.3% (active) | 3% (active) | 41.8% | 13.6% | -2.12% (active) | 8.08% (active)
